The sample as a whole holds a higher share of hits than the screen did.
Pf Dd2 inh – qHTS Primary assay for Inhibitors of Plasmodium falciparum Dd2 growth in vitro | AID 1347417, 2020 | P. falciparum Dd2 growth, SYBR Green, 72 h | Potency, µM (series often up to 28.9 µM), for the others: at the top dose activity, negative = inhibition, most hits filed as inhibitors | 4.3% of 120,000 active; active means well fitted inhibition curve with a large enough effect;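 further: plate controls were DMSO vehicle for no effect and reference drug for full effect; nearly all actives have a fitted effect of over 65% in size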
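Infected erythrocytes (Dd2, 0.3% parasitemia, 2.5% hematocrit final) are added to compound in RPMI-1640/Albumax II medium, grown 72 h at 37C in low oxygen, then lysed with saponin/Triton-X containing SYBR Green and read by fluorescence.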
* hit, by the source's call; i = inactive; [ ] = remark or other dose. Potency means the concentration at half of the fitted maximal effect.

SMILES | Pf Dd2 inh
CCOC(=O)c1[nH]c(C)c(CCC(=O)N2CCN(c3cccc(OC)c3)CC2)c1C | 4µM*
Cc1ccc(CNC(=O)[C@H]2CCC[C@H]2NC(=O)c2ccncc2)o1 | 0%
Cc1cnc(C(=O)N2CCCC(CCc3cccc(F)c3)C2)cn1 (stereo unspecified) | 2%
O=C(c1ccc(=O)[nH]c1)N(CC1CCN(Cc2ccccc2F)CC1)CC1CCCO1 (stereo unspecified) | i
Cc1ccc(Nc2nc3ccc(C(=O)c4ccccc4)cc3n3c(C)nnc23)c(C)c1 | i
Cc1ccc(NC(=O)CN(C)S(=O)(=O)c2cccc3cccnc23)cc1F | i
CS(=O)(=O)c1ccc(CNC[C@H]2Cn3ccnc3CO2)cc1 | 9%[44.1 µM]
CC(C)c1ccc(CN2CC[C@@H]3OCC(=O)N(Cc4ccccc4)[C@H]3CC2)cc1 | 10µM*
COc1cccc(NC(=O)Cn2cc(C(=O)c3ccc(C)cc3)c(=O)c3cc(OC)ccc32)c1 | -19%
COc1ccccc1-c1cc(C(=O)Nc2ccc3c(c2)C(=O)N2CCC[C@H]2C(=O)N3)[nH]n1 | i
Cc1nc(N2CCC(C(=O)NC3CCCCCC3)CC2)cc(C(F)(F)F)n1 | i
Cc1ccc(CNC(=O)C2N(C(C)C)C(=O)C23CCCC3)o1 (stereo unspecified) | 6%
CCOc1cc(=O)n2c(c1C(=O)Nc1cccc(F)c1)CCCC2 | -7%
CCCOc1ccc(-c2nc3ccc(-c4ccc(OC)c(OC)c4OC)cc3o2)cc1 | 10µM*
Cn1nccc1CN1CCC2(CC1)Cc1ccccc1NC2=O | -24%[44.1 µM]
Cc1cc2nc3n(c(=O)c2n1CC(=O)Nc1cccc(C#N)c1)CCCCC3 | -24%
CCc1ccccc1NC(=O)COc1ccc(NC(=O)C2CC2)cn1 | -2%
O=C1Cc2c(-c3ccccc3OCc3ccccc3)n[nH]c2CN1Cc1ccccc1 | 10µM*
O=C(c1ccc(F)cc1)N1CCCC(c2noc(COc3ccccc3)n2)C1 (stereo unspecified) | -3%
COCCn1nnnc1C1CC2(CCOCC2)C(=O)N1Cc1ccc(Cl)cc1 (stereo unspecified) | 25%
CN(C1CCc2nn(C)c(=O)n2CC1)S(=O)(=O)c1ccc2c(c1)CCC2 (stereo unspecified) | i
c1ccc(C(CNc2nccc(-c3ccncc3)n2)N2CCOCC2)nc1 (stereo unspecified) | 2%
CC(=O)c1cc2c(cc1N/C(=N/S(=O)(=O)c1ccc(C)cc1)c1ccccc1)OCO2 | -24%
CCN(CC)S(=O)(=O)c1ccc(C(=O)NCCSc2c(-c3ccc(C)cc3)[nH]c3ccccc23)cc1 | 10µM*
COc1cccc(C(=O)NC2CCN(C(=O)c3cc4c(=O)[nH]c(C)cn4n3)CC2)c1 | i
SMILES | Pf Dd2 inh
COc1ccc(OCC(=O)Nc2ccc3c(c2)nc(CCNC(=O)c2ccco2)n3C)cc1 | -22%
CN1CC(=O)N(c2ccccc2)Cc2c1ncnc2N1CCCC1CO (stereo unspecified) | 12%
O=C([C@@H]1C[C@H](F)CN1C(=O)c1ccc(F)cc1)N1CCOCC1 | 11%
COc1ccc(-n2nc(C3CCCN(C(=O)c4cccc(Cl)c4)C3)[nH]c2=O)cc1 (stereo unspecified) | i
Cc1ccc(CN2CCc3oc(C)c(C(=O)NCCN4CCCCC4)c3C2)cc1 | 1.4µM*
Cc1ccccc1C(=O)N1CCC(N2CC3CCCN3C2=O)CC1 (stereo unspecified) | 6%[44.1 µM]
COc1ccc(Nc2cc(C(=O)NCCCN(C)C3CCCCC3)c3ccccc3n2)c(OC)c1 | 8.9µM*
CCCNC(=O)Cc1csc2nc(C)c(-c3cc(C)n(-c4ccc(C)cc4)n3)c(=O)n12 | i
COCC(=O)N[C@@H]1C=C[C@@H](c2c(C)nn(-c3ccc(C(C)(C)C)cc3)c2C)C1 | -14%[44.1 µM]
CCOc1ccccc1NC(=O)CN(CCc1ccccc1)S(=O)(=O)c1ccc(C)cc1 | 11µM*
N#Cc1ccc(C(=O)N2CCC3(CC2)NC(=O)N(Cc2ccc(Cl)cc2)C3=O)cc1 | -17%
O=C(C1CCCC1)N1CCC(N2C(=O)C(OCC3CC3)C23CCCCC3)CC1 (stereo unspecified) | i
Cc1cccn2c(=O)c3cc(C#N)c(=O)n(-c4nnc(SCc5ccc(Cl)cc5)s4)c3nc12 | 8.9µM*
CCOC(=O)C1CCN(C(=O)Cc2ccc(N(Cc3ccccc3)C(=O)c3ccco3)cc2)CC1 | 1.4µM*
COc1cc(CN2CCC(C)(C#N)CC2)ccc1OCC(O)CN1CCOCC1 (stereo unspecified) | 1%
CC(C)NC(=O)N1CCCCCNC(=O)[C@@H]2CCCC[C@@H]21 | 26%
Cc1cccc(NC(=O)N2CCCC(CN3CCOCC3)CC2)c1 (stereo unspecified) | i
CCOC(=O)c1c(C)sc(-c2c(-c3cc(C)ccc3C)[nH]c3c2c(=O)[nH]c(=O)n3C)c1O | -6%
Cc1ccc(OCCC2CCN(C(=O)c3ccc(C)nc3)C2)cc1 (stereo unspecified) | i
Cc1csc(CNC(=O)C2CCCN(C3CCN(Cc4cccnc4)CC3)C2)n1 (stereo unspecified) | -11%
CN(C)c1ccc(CNC(=O)C2CCN(c3nc4ccccc4[nH]3)CC2)cc1 | 29%
O=C(C1CCCC1)N1CCN(c2cc(-c3ccccc3)[nH]n2)CC1 | i
Cc1ccccc1CN1CCC(CNc2ncnc3onc(-c4ccc(F)cc4)c23)CC1 | 4µM*
Cc1ccc(Cl)cc1N1CCN(C(=O)c2cn(CC(C)C)c(=O)c3c2c2ccccc2n3C)CC1 | 3.2µM*
COc1cccc(CC(=O)N2CCC3(CC2)OC(=O)N(Cc2ccccc2F)C3(C)c2ccccc2)c1 (stereo unspecified) | -26%
SMILES | Pf Dd2 inh
COc1ccc(OCC(=O)N2CCN(C(=O)c3cc(OC)c(OC)c(OC)c3)CC2)cc1 | 17%
COCCN1CCC(N2CCN(C(=O)CCCc3ccccc3)CC2)C1=O (stereo unspecified) | -1%
Cc1cccc(CNC(=O)C2Cn3cccc3C(=O)N2Cc2ccccc2)c1 (stereo unspecified) | -52%
COc1cc(NC(=O)CC2CCCN(c3cnn(C)c(=O)c3)C2)cc(OC)c1 (stereo unspecified) | i
CCCN1CCC2(CCN([S+](=O)([O-])c3cccc(C(F)(F)F)c3)CC2)Oc2ccccc21 | -25%
CC(C)c1nnnn1[C@H]1CO[C@H]2[C@@H]1OC[C@H]2OC(=O)Nc1ccc(Oc2ccccc2)cc1 | i
COc1ccc2[nH]cc(CCNC(=O)Nc3cccc(F)c3)c2c1 | 4%
CC(=O)N1CCN(C(=O)C[C@@H]2c3nc(NC(=O)C(C)(C)C)sc3C[C@@H]3[C@](C)(CO)[C@H](O)CC[C@]32C)CC1 | -14%
COc1ccc(Nc2oc(-c3ccc(COc4ccccc4)o3)nc2C#N)cc1 | -5%
O=C(Nc1cccc(Cl)c1Cl)c1ccc2c(c1)N(Cc1cccc(Cl)c1)C(=O)c1ccccc1S2=O (stereo unspecified) | 66%[0.594 µM]
O=C(NCc1nnc2ccc(-c3ccc(Cl)cc3)nn12)c1cccc(Br)c1 | -9%
O=C(Nc1ccc2nc(SCCOc3ccccc3)sc2c1)c1ccccc1F | 2%
O=C(NCc1cccnc1)c1nc(-c2cccc(C(F)(F)F)c2)c2ccccn12 | 7.9µM*
Cc1cc(-c2ccc(C)c(S(=O)(=O)NC3CCCCC3)c2)on1 | i
Cc1cc(N2CCC(C)CC2)nc2ccc(NC(=O)Cc3ccccc3Br)cc12 | -19%
COc1ccc(S(=O)(=O)NC[C@@H]2C=C(C)[C@H](CC(=O)NCc3ccc(C#N)cc3)C[C@H]2C(C)C)cc1 | -4%
O=C1C(O)C2(CCCCC2)N1C1CCNCC1 (stereo unspecified) | 10%
